Screening data from PubChem.
Only some compounds are listed: those with a hit (about 2.3% of all), similar ones and a draw of the others.
WRN helicase inh: blocks human WRN helicase | WRN helicase unwinding, fluorescent forked duplex, kinetic | hit rate 0.46% among 360,000 | Potency, µM (doses to about 114 µM), for the others: at the top dose activity change, negative = inhibition, most hits filed as inhibitors | Q14191; further: on the % scale 0 is the no-effect control and ±100 the full control effect; nearly all actives have a fitted effect of over 55% in size
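Enzyme (20 nM final) and test compound sit together 15 min at room temperature before substrate addition. Substrate is a single-forked duplex oligonucleotide (100 nM) labelled with fluorophore and quencher, with 2 mM ATP; helicase unwinding raises red fluorescence, read kinetically.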
POLH inh: inhibitors of human DNA polymerase eta. Q9Y253. recombinant Pol eta, fluorescent DNA replication assay. Potency, µM (series often up to 114 µM), for inactives: top-dose activity change, negative = inhibition, most hits filed as inhibitors. hit rate 1.2% among 390,000; further: on the % scale 0 is the no-effect control and ±100 the full control effect
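Fluorescent replication assay: 50 nM final substrate added after a 15 min room-temperature compound preincubation with 10 nM enzyme. Signal taken at 0 min and again at 10 min.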
Pol iota inh: blocks human DNA polymerase iota activity | hit rate 1% among 390,000 | Pol iota fluorescent replication assay, 10 min | Potency, µM (highest dose often 115 µM), inactives show top-dose activity, negative = inhibition, usual class: inhibitors
Target sequence (Q9UNA4 whole entry, looked up): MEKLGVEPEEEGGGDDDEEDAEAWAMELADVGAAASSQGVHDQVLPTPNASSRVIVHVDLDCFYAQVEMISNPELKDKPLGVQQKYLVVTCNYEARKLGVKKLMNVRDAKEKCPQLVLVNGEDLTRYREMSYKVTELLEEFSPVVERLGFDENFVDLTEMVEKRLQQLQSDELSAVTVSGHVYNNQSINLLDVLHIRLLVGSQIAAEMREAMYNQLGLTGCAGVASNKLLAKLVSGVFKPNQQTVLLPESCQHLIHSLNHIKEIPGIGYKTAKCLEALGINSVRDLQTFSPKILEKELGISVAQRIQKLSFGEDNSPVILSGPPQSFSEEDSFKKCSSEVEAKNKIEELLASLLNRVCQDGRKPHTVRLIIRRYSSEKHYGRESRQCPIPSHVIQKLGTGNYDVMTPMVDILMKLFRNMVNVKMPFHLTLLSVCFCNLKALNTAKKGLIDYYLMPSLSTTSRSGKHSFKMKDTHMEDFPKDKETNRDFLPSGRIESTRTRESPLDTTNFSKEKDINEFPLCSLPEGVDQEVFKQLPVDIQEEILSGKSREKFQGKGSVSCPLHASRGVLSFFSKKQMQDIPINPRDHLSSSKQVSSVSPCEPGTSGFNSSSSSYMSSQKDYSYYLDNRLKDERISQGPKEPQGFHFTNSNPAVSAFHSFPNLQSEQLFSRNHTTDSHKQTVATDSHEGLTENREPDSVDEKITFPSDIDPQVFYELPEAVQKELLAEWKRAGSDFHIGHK
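Pol iota at 10 nM preincubated 15 min with compounds at room temperature; reaction started with fluorescent substrate, 50 nM final. Fluorescence read kinetically at 0 and 10 min; buffer-only wells as negative control.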
Pol kappa inh: blocks human DNA polymerase kappa activity; Potency, µM (series often up to 107 µM), for the others: at the highest dose activity, negative = inhibition, actives largely listed as inhibitors; purified Pol kappa, fluorescent DNA synthesis assay, 10 min; hit rate 0.53% among 400,000; Q9UBT6; AID 588579; further: on the % scale 0 is the no-effect control and ±100 the full control effect
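First, compounds were pin-transferred onto 10 nM Pol kappa. After 15 min at room temperature, substrate was added to 50 nM final. Fluorescence was then measured kinetically at 0 and 10 min.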
POLB inh: inhibitors of human DNA polymerase beta | P06746 | Pol beta primer extension/strand displacement, fluorescence kinetic | Potency, µM (top dose mostly 114 µM), inactives show at the highest dose activity change, negative = inhibition, hits mostly inhibitors | hit rate 1.3% among 340,000 | AID 485314; further: on the % scale 0 is the no-effect control and ±100 the full control effect
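Preincubation: enzyme (10 nM) with compound, 15 min, RT. Reaction: substrate added to 50 nM final. Reads: 0 and 10 min. Analysis: normalized, Hill fit.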
Active calls of the source: *; ? = inconclusive; nt = not tested or not shown; [ ] = remark or other dose. The call rests on the fitted dose curve; in most records, active means well fitted curve in the direction sought with a large enough effect; inconclusive means small, poorly fitted or top-dose-only effect, or another doubt; inactive means no such curve, though single readings can be large; an effect the other way counts as inactive or inconclusive. Potency means the concentration at half of the fitted maximal effect.

SMILES	WRN helicase inh	POLH inh	Pol iota inh	Pol kappa inh	POLB inh
O=C(Cc1ccc(Cl)cc1)c1ccc(O)cc1	-2%[11.6 µM]	1%	50µM*	-18%	2%
Cc1cccc(CNC(=O)CN2C(=O)CCn3nc(-c4cn(C)c5ccccc45)cc32)c1	nt	-5%	?	-10%[60.1 µM]	18µM*
CCOC(=O)C1=C(C)N=c2s/c(=C/c3ccc(OCC(=O)O)cc3)c(=O)n2C1c1cc(OC)c(OC)c(OC)c1 (stereo unspecified)	?	-1%	68%	-6%	-16%
Cn1c(=O)c2c(-c3ccc(Br)cc3)n(Cc3ccc(F)cc3)cc2n(C)c1=O	nt	-9%	89µM*	?	-19%
COc1ccccc1OCC(=O)OCC(=O)Nc1sccc1C(N)=O	-16%[57.1 µM]	25µM*	?	-32%	?
CC1CCN(c2oc(-c3cccs3)nc2S(=O)(=O)c2ccc(Cl)cc2)CC1	nt	-7%	-7%	-5%	1%
COc1ccc(OC)c(C(Cc2ccnc3ccccc23)Cc2ccnc3ccccc23)c1	nt	nt	-2%	-6%	nt
NC(=O)COc1ccc2cc(-c3ccc(F)cc3)c(=O)oc2c1	1%	-27%	-3%	-7%	25µM*
CC/C(=C/c1sc2ccc(C)cc2[n+]1CCCS(=O)(=O)[O-])SC	-14%	-17%	?	-3%	0%
CCOc1ccc(N(CC)C(=O)Cn2cnc3sc(C)c(S(=O)(=O)N4CCN(c5ncccn5)CC4)c3c2=O)cc1	nt	-10%	22%	-5%	15%
O=C(NCCn1cc(SCc2ccc(F)cc2)c2ccccc21)c1cccs1	nt	-14%	6%	-6%	19%
COc1ccccc1CNC(=O)COC(=O)c1cc(C)nc2ccccc12	-25%	-11%	17%	-7%	nt
CCNc1ncc2nc(-c3ccc(OC)cc3)c(=O)n(CCOC)c2n1	nt	nt	nt	-2%[60.1 µM]	nt
CCc1cc(=O)oc2cc(C)c(CN3CCCC(C)C3)c(O)c12 (stereo unspecified)	35µM*	35µM*	3.5µM*	10µM*	3.2µM*
Cc1c(O)ccc(C(=O)CN2CCN(c3ccccc3F)CC2)c1O	0%	-11%	6%	0%	1%
CN(C)c1ccc(/C=C2/C[N+](C)(C)C/C(=C/c3ccc(N(C)C)cc3)C2=O)cc1	20µM*	?	-19%	-25%	nt
CC(C)CCn1c(SCc2cccc(F)c2)nc2ccsc2c1=O	nt	-13%	17%	-3%[60.1 µM]	0%
COc1cccc(O)c1O	nt	nt	nt	3.2µM*	nt
COc1cccc(/C=N/Nc2ccc([N+](=O)[O-])cc2)c1O	-17%	-12%	20%	-4%	45µM*
Cc1ccnc(SCC(=O)Nc2sccc2C#N)n1	4%[11.6 µM]	-27%	?	?	32µM*
O=C(CCN1C(=O)/C(=C/c2ccccc2F)SC1=S)NCCCN1CCOCC1	-10%	-23%	76%	-14%	42%
COc1ccc(-c2ccc(=O)n(CC(=O)Nc3ccc4c(c3)OCCO4)n2)cc1	-6%	6%	?	1%	-11%
